The structures appear in SMILES notation. Records with an inconclusive call do not appear. Calls of active or inactive are those of the source. Calls follow the shape of the dose curve; as a rule, active = well fitted inhibition curve with a large enough effect; inconclusive = small, poorly fitted or top-dose-only effect; inactive = flat fitted curve, though single readings scatter.

Experiment in all cases: qHTS profiling for inhibitors of Plasmodium falciparum proliferation (AID 504749); also: nearly all actives have a fitted effect of over 60% in size
Conditions in all cases: P. falciparum in erythrocytes, SYBR Green DNA, 72 h; series mostly up to 28.7 µM
(In general: qHTS replaces the single test concentration by a dilution series.)

One assay concerns CP286. In a few lines:
(§1)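 SYBR Green fluorescence of parasite DNA, read after lysis and overnight dark incubation, measured growth over 72 h in erythrocyte culture at 0.3% parasitemia and 2.5% hematocrit. Data normalised to DMSO and 0.29 uM artemisinin, with plate-drift correction.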

A further assay deals with CP291. An outline of the steps:
as §1

The next assay concerns CP297. An outline of the steps:
as §1

Another assay relates to CP305. An outline of the steps:
as §1

In the next assay the test system is CP325. In a few lines: as §1
The next assay relates to CP329. In a few lines: as §1
A further assay deals with DFO2036. An outline of the steps: as §1
A further assay has as its system DIV14. An outline of the steps:
as §1

The test system of another assay is DIV17. In a few lines: as §1
Another assay concerns DIV30. In a few lines:
as §1

A further assay concerns Dd2. An outline of the steps: as §1
For the next assay, the system named is ECU. In a few lines:
as §1

The next assay has as its system FAB9. In a few lines: as §1
The next assay deals with GB4. An outline of the steps: as §1
The next assay relates to HB3. An outline of the steps:
as §1

Another assay deals with ICS. In a few lines: as §1
Another assay has as its system JCK. An outline of the steps: as §1
For the next assay, the system named is N140. In a few lines:
as §1

The next assay relates to CP315. An outline of the steps: as §1
In another assay the test system is CP335. An outline of the steps:
as §1
Potency is read from the fitted curve at half-maximal effect.

As for `O=C(O)c1nc(=O)[nH]c(=O)[nH]1`, the Potency result in the assay on CP286, in the assay with CP291, in the assay on CP297, in the assay on CP305, with CP325 and in the assay with CP329 was “inactive” throughout. The Potency entry in the assay on DFO2036, with DIV14, with DIV17, in the assay on DIV30, with Dd2 and in the assay on ECU was “inactive” each time. In addition, the Potency result with GB4, in the assay with HB3, with ICS and in the assay on N140 was “inactive” in each case. Further, the call with FAB9 and with JCK was inactive.
`CN1CC(=O)N2C(Cc3c([nH]c4ccccc34)[C@H]2c2ccc3c(c2)OCO3)C1=O` (stereo partly drawn): the Potency result with CP286, with CP291, with CP297, with CP305, in the assay with CP315 and with CP325 was “inactive” throughout. Besides, the Potency result in the assay on CP329, in the assay on CP335, in the assay with DFO2036, in the assay on DIV30, in the assay with Dd2 and with ECU was “inactive” throughout. For the same molecule, the Potency entry with GB4, in the assay on HB3 and with N140 was “inactive” each time. Moreover, the call in the assay on FAB9 and in the assay on JCK was inactive.
Take `CC(C)CN(C[C@@H](O)[C@H](Cc1ccccc1)NC(=O)O[C@H]1CO[C@H]2OCC[C@H]21)S(=O)(=O)c1ccc(N)cc1`: the Potency entry in the assay on CP286, in the assay on CP291, with CP297, in the assay on CP305, in the assay on CP315 and in the assay on CP325 was “inactive” in each case. The Potency result with CP329, in the assay on CP335, in the assay with DFO2036, in the assay with Dd2, with ECU and with GB4 was “inactive” throughout. Also, the Potency entry in the assay with HB3 was “inactive”. Moreover, the result with FAB9 and in the assay with JCK was inactive.
Consider `NS(=O)(=O)c1cc(Cl)c(Cl)c(S(N)(=O)=O)c1`, for which the Potency entry in the assay with CP286, in the assay with CP291, in the assay with CP297, in the assay on CP305, with CP315 and with CP325 was “inactive” each time. Besides, the Potency entry with CP329, in the assay on CP335, in the assay on DFO2036, in the assay on DIV14, with DIV17 and in the assay on DIV30 was “inactive” throughout. The Potency result with Dd2, in the assay on ECU, with GB4, with HB3, in the assay on ICS and with N140 was “inactive” in each case. In addition, the molecule was classed as inactive with FAB9 and in the assay on JCK.
As to `C=C1c2cccc(O)c2C(O)=C2C(=O)[C@@]3(O)C(O)=C(C(N)=O)C(=O)[C@@H](N(C)C)[C@@H]3[C@@H](O)[C@H]12`, the Potency result with CP291, in the assay on CP297, in the assay on CP305, with CP315, in the assay on CP325 and in the assay with CP329 was “inactive” in each case. Besides, the Potency result in the assay with DFO2036, with DIV14, with DIV17, with DIV30, in the assay with ECU and in the assay with GB4 was “inactive” each time. Moreover, the Potency entry with N140 is “inactive”. For the same molecule, the Potency with Dd2 was 1.78 µM (active). For the same molecule, the result in the assay with FAB9 and in the assay on JCK was inactive.
With `Clc1ccc(COC(Cn2ccnc2)c2ccc(Cl)cc2Cl)c(Cl)c1` (stereo not drawn), the Potency was 4.05 µM (active) in the assay with CP297; 5.1 µM (active) in the assay with CP325; 3.16 µM (active) in the assay with DFO2036; 2.28 µM (active) in the assay on DIV14; 3.61 µM (active) in the assay on DIV17; 5.73 µM (active) in the assay on DIV30. Moreover, the Potency in the assay on ECU is 1.26 µM (active); in the assay with GB4, 5.1 µM (active); in the assay with HB3, 3.55 µM (active); in the assay on ICS, 1 µM (active); with N140, 2.24 µM (active).
As to `CS(=O)(=O)c1ccc(C2=C(c3ccccc3)C(=O)OC2)cc1`, the Potency entry in the assay on CP286, in the assay on CP291, with CP297, in the assay on CP305, in the assay on CP315 and with CP325 was “inactive” throughout. Besides, the Potency entry in the assay with CP329, in the assay on CP335, with DFO2036, in the assay on DIV14, in the assay on DIV17 and in the assay with DIV30 was “inactive” throughout. Also, the Potency result in the assay with Dd2, with ECU, with GB4, in the assay with HB3, in the assay on ICS and in the assay on N140 was “inactive” each time. Besides, the molecule was called inactive with FAB9 and in the assay with JCK.
Turning to `Fc1ccc(C(c2ccc(F)cc2)N2CCN(CC=Cc3ccccc3)CC2)cc1`, the Potency in the assay with CP305 was 13.5 µM (active); in the assay on CP335 it was 15.1 µM (active); in the assay with DIV14, 12 µM (active); with DIV17 it was 13.5 µM (active); in the assay on DIV30, 16.9 µM (active); in the assay on GB4, 16.9 µM (active).
As to `COc1ccnc(CS(=O)c2nc3ccc(OC(F)F)cc3[nH]2)c1OC` (stereo not drawn), the Potency result in the assay with CP286, in the assay on CP291, in the assay on CP297, with CP305, with CP315 and with CP325 was “inactive” each time. The Potency result in the assay with CP329, in the assay with CP335, with DFO2036, with DIV14, with DIV17 and with Dd2 was “inactive” throughout. Also, the Potency entry with ECU, with GB4, with HB3, with ICS and in the assay on N140 was “inactive” throughout. The molecule was classed as inactive in the assay on FAB9 and in the assay with JCK.
On to `CN1CCN2c3ncccc3Cc3ccccc3C2C1` (stereo not drawn), for which the Potency result in the assay on CP286, in the assay with CP297, with CP305, in the assay on CP315, with CP325 and in the assay on CP329 was “inactive” in each case. In addition, the Potency result with DFO2036, in the assay on DIV30, in the assay on ECU and with HB3 was “inactive” in each case. Further, the outcome in the assay with FAB9 and in the assay on JCK was inactive. In addition, the Potency in the assay on ICS is 11.2 µM (active).
Turning to `Cc1cc2nc3c(=O)[nH]c(=O)nc-3n(CC(O)C(O)C(O)CO)c2cc1C` (stereo not drawn), the Potency entry in the assay on CP286, in the assay on CP291, with CP297, in the assay on CP305, in the assay with CP315 and with CP325 was “inactive” each time. The Potency result with CP329, in the assay on CP335, with DFO2036, in the assay on DIV30, in the assay on Dd2 and in the assay on ECU was “inactive” throughout. Further, the Potency entry in the assay on HB3, in the assay on ICS and with N140 was “inactive” each time. In addition, the result in the assay with FAB9 and in the assay with JCK was inactive.
Take `N#Cc1c(N(CC(=O)O)CC(=O)O)sc(C(=O)O)c1CC(=O)O`: the Potency result with CP286, with CP291, with CP297, in the assay with CP305, in the assay on CP315 and in the assay with CP325 was “inactive” in each case. Also, the Potency result with CP329, with CP335, with DFO2036, in the assay on DIV14, in the assay with DIV17 and with DIV30 was “inactive” in each case. Also, the Potency entry in the assay on Dd2, in the assay with ECU, in the assay on GB4, in the assay with HB3, with ICS and in the assay on N140 was “inactive” each time. Moreover, the outcome with FAB9 and in the assay on JCK was inactive.
Take `N#CC(c1ccc(Cl)cc1)c1c(Cl)cc(-n2ncc(=O)[nH]c2=O)cc1Cl` (stereo not drawn): the Potency result in the assay with CP286, in the assay on CP291, in the assay on CP297, in the assay with CP305, in the assay on CP315 and with CP325 was “inactive” in each case. In addition, the Potency result in the assay on CP329, in the assay with CP335, in the assay on DFO2036, in the assay with DIV30, in the assay on Dd2 and with ECU was “inactive” in each case. Also, the Potency entry with GB4, in the assay on HB3 and with N140 was “inactive” in each case. Further, the molecule was classed as inactive with FAB9 and with JCK.
In the case of `COc1cc2c(cc1OC)CC(=O)N(CCCN(C)C[C@H]1Cc3cc(OC)c(OC)cc31)CC2`, the Potency entry with CP286, with CP291, in the assay with CP297, in the assay with CP305, in the assay with CP315 and in the assay with CP325 was “inactive” throughout. In addition, the Potency result in the assay on CP329, with CP335, in the assay with DFO2036, in the assay on Dd2, in the assay with ECU and in the assay with GB4 was “inactive” in each case. The Potency entry in the assay on HB3 and with N140 was “inactive” in each case. Moreover, the molecule was classed as inactive in the assay with FAB9 and with JCK.
As to `O=C1C(CCC(O)c2ccc(F)cc2)C(c2ccc(O)cc2)N1c1ccc(F)cc1` (stereo not drawn), the Potency result in the assay on CP286, with CP291, in the assay on CP297, in the assay on CP305, in the assay on CP315 and in the assay on CP325 was “inactive” throughout. Moreover, the Potency result in the assay with CP329, in the assay with CP335, with DFO2036, in the assay on DIV14, in the assay on DIV17 and in the assay with DIV30 was “inactive” in each case. Also, the Potency result in the assay with Dd2, in the assay on ECU, with GB4, in the assay on HB3, in the assay with ICS and in the assay on N140 was “inactive” throughout. Moreover, the molecule was classed as inactive with FAB9 and in the assay on JCK.
Regarding `COc1c(C)c2c(c(O)c1CC=C(C)CCC(=O)OCCN1CCOCC1)C(=O)OC2`, the Potency in the assay on CP286 was 7.08 µM (active); with CP291, 8.49 µM (active); with CP297 it was 12 µM (active); in the assay on CP305, 10.7 µM (active); with CP315, 13.5 µM (active); with CP325, 10.7 µM (active). The Potency in the assay with CP329 is 7.57 µM (active); in the assay with CP335, 8.49 µM (active); in the assay on DFO2036, 10 µM (active); in the assay with DIV14, 13.5 µM (active); in the assay with DIV17, 15.1 µM (active); with DIV30 it was 12 µM (active). The Potency is 11.2 µM (active) in the assay on Dd2; 10 µM (active) in the assay with ECU; 6.75 µM (active) in the assay on GB4; 7.94 µM (active) in the assay on ICS; 8.91 µM (active) with N140. Besides, in the assay on FAB9, the call was inactive.
